Laboratory results taken from PubChem BioAssay AID1159580 (chemical genetic matrix, 2015).
Out of some 5,500 compounds screened, about 2,000 (36%) were called active. About 18% were inconclusive and are not listed. No stated cut-off is given here; in the data, active means normalized growth mostly below about 0.91 (no sharp cut-off); inconclusive means no clear call, values can overlap the other calls; inactive means mostly above about 0.92. This is one part of the list.

Assay: chemical genetic growth profiling, strain panel (AID 1159580);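 further: tested at 20 µM; growth read once vehicle control cultures reached saturation at 30 °C; 1 = growth at the plate median or of vehicle wells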
Details: growth OD

Measured: normalized growth

CC(=O)OCC(=O)[C@@]1(O)CCC2C3CCC4=CC(=O)C=CC4(C)C3[C@@H](O)C[C@@]21C (stereo partly drawn)
inactive: S. cerevisiae deletion strains, locus YKL009W, strain mrt4, stronger effect = lower value 1.07 | S. cerevisiae deletion strains, locus YKL068W, stronger effect = lower value 1.01 | S. cerevisiae deletion strains, locus YKL085W, strain MDH1 (second series), stronger effect = lower value 1.01 | S. cerevisiae deletion strains, locus YKL085W, strain MDH1, stronger effect = lower value 1.01 | S. cerevisiae deletion strains, locus YKL160W, strain elf1, stronger effect = lower value 0.973 | S. cerevisiae deletion strains, locus YKL190W, strain CNB1, stronger effect = lower value 1.02 | S. cerevisiae deletion strains, locus YKR001C, strain vps1, stronger effect = lower value 1.02 | S. cerevisiae deletion strains, locus YKR026C, strain gcn3, stronger effect = lower value 0.985 | S. cerevisiae deletion strains, locus YKR091W, strain srl3, stronger effect = lower value 1 | S. cerevisiae deletion strains, locus YLL001W, strain dnm1, stronger effect = lower value 0.953 | S. cerevisiae deletion strains, locus YLL026W, stronger effect = lower value 0.99 | S. cerevisiae deletion strains, locus YLL041C, strain sdh2, stronger effect = lower value 0.998 | S. cerevisiae deletion strains, locus YLR027C, strain aat2, stronger effect = lower value 0.991 | S. cerevisiae deletion strains, locus YLR039C, strain RIC1, stronger effect = lower value 1.04 | S. cerevisiae deletion strains, locus YLR058C, strain SHM2, stronger effect = lower value 0.998 | S. cerevisiae deletion strains, locus YLR102C, strain apc9, stronger effect = lower value 1.01 | S. cerevisiae deletion strains, locus YLR113W, strain HOG1, stronger effect = lower value 0.999 | S. cerevisiae deletion strains, locus YLR221C, strain rsa3, stronger effect = lower value 1.01 | S. cerevisiae deletion strains, locus YLR258W, strain gsy2, stronger effect = lower value 1 | S. cerevisiae deletion strains, locus YLR262C, strain YPT6 (second series), stronger effect = lower value 0.967 | S. cerevisiae deletion strains, locus YLR262C, strain YPT6, stronger effect = lower value 1.04 | S. cerevisiae deletion strains, locus YLR268W, strain sec22, stronger effect = lower value 1.03 | S. cerevisiae deletion strains, locus YLR320W, strain mms22, stronger effect = lower value 0.982 | S. cerevisiae deletion strains, locus YLR330W, strain CHS5, stronger effect = lower value 1.01 | S. cerevisiae deletion strains, locus YLR342W, strain FKS1 (second series), stronger effect = lower value 1.02 | S. cerevisiae deletion strains, locus YLR342W, strain FKS1, stronger effect = lower value 0.992 | S. cerevisiae deletion strains, locus YLR357W, strain rsc2, stronger effect = lower value 0.997 | S. cerevisiae deletion strains, locus YLR370C, strain arc18, stronger effect = lower value 0.984 | S. cerevisiae deletion strains, locus YLR371W, strain rom2, stronger effect = lower value 1.02 | S. cerevisiae deletion strains, locus YLR384C, strain iki3, stronger effect = lower value 0.973 | S. cerevisiae deletion strains, locus YLR418C, strain cdc73, stronger effect = lower value 1.02 | S. cerevisiae deletion strains, locus YML016C, strain PPZ1, stronger effect = lower value 1.01 | S. cerevisiae deletion strains, locus YML032C, strain rad52, stronger effect = lower value 1.03 | S. cerevisiae deletion strains, locus YML120C, strain ndi1, stronger effect = lower value 0.995 | S. cerevisiae deletion strains, locus YML124C, strain tub3, stronger effect = lower value 1.02 | S. cerevisiae deletion strains, locus YMR058W, strain fet3, stronger effect = lower value 0.992 | S. cerevisiae deletion strains, locus YMR078C, strain ctf18, stronger effect = lower value 1.01 | S. cerevisiae deletion strains, locus YMR125W, strain sto1, stronger effect = lower value 1 | S. cerevisiae deletion strains, locus YMR129W, stronger effect = lower value 0.993 | S. cerevisiae deletion strains, locus YMR205C, strain PFK2, stronger effect = lower value 0.99 | S. cerevisiae deletion strains, locus YMR223W, strain ubp8, stronger effect = lower value 1.02 | S. cerevisiae deletion strains, locus YMR231W, strain pep5, stronger effect = lower value 0.992 | S. cerevisiae deletion strains, locus YMR263W, strain SAP30, stronger effect = lower value 1 | S. cerevisiae deletion strains, locus YMR307W, strain GAS1, stronger effect = lower value 1.02 | S. cerevisiae deletion strains, locus YNL067W, strain RPL9B, stronger effect = lower value 1 | S. cerevisiae deletion strains, locus YNL071W, strain lat1, stronger effect = lower value 1.01 | S. cerevisiae deletion strains, locus YNL128W, strain TEP1, stronger effect = lower value 1.01 | S. cerevisiae deletion strains, locus YNL153C, strain GIM3, stronger effect = lower value 1 | S. cerevisiae deletion strains, locus YNL183C, strain NPR1, stronger effect = lower value 0.959 | S. cerevisiae deletion strains, locus YNL209W, strain ssb2, stronger effect = lower value 1 | S. cerevisiae deletion strains, locus YNL233W, strain BNI4, stronger effect = lower value 1.02 | S. cerevisiae deletion strains, locus YNL248C, strain rpa49, stronger effect = lower value 0.989 | S. cerevisiae deletion strains, locus YNL250W, strain rad50, stronger effect = lower value 1.01 | S. cerevisiae deletion strains, locus YNL271C, strain bni1, stronger effect = lower value 1.02 | S. cerevisiae deletion strains, locus YNL298W, strain CLA4, stronger effect = lower value 1.02 | S. cerevisiae deletion strains, locus YNL307C, strain MCK1, stronger effect = lower value 1.02 | S. cerevisiae deletion strains, locus YNL322C, strain KRE1 (second series), stronger effect = lower value 0.992 | S. cerevisiae deletion strains, locus YNR049C, strain mso1, stronger effect = lower value 0.997 | S. cerevisiae deletion strains, locus YNR052C, strain pop2, stronger effect = lower value 1.01 | S. cerevisiae deletion strains, locus YOL006C, strain TOP1, stronger effect = lower value 1.06 | S. cerevisiae deletion strains, locus YOL012C, strain htz1 0.982 | S. cerevisiae deletion strains, locus YOL147C, strain pex11, stronger effect = lower value 1.01 | S. cerevisiae deletion strains, locus YOR001W, strain rrp6, stronger effect = lower value 0.98 | S. cerevisiae deletion strains, locus YOR061W, strain CKA2, stronger effect = lower value 1.01 | S. cerevisiae deletion strains, locus YOR069W, strain VPS5, stronger effect = lower value 1 | S. cerevisiae deletion strains, locus YOR070C, strain gyp1, stronger effect = lower value 0.999 | S. cerevisiae deletion strains, locus YOR080W, strain dia2, stronger effect = lower value 0.984 | S. cerevisiae deletion strains, locus YOR083W, strain WHI5, stronger effect = lower value 0.965 | S. cerevisiae deletion strains, locus YOR106W, strain vam3, stronger effect = lower value 0.973 | S. cerevisiae deletion strains, locus YOR136W, strain idh2, stronger effect = lower value 1.02 | S. cerevisiae deletion strains, locus YOR144C, strain elg1, stronger effect = lower value 1.02 | S. cerevisiae deletion strains, locus YOR184W, strain ser1, stronger effect = lower value 1.01 | S. cerevisiae deletion strains, locus YOR231W, strain MKK1, stronger effect = lower value 0.999 | S. cerevisiae deletion strains, locus YOR265W, strain rbl2, stronger effect = lower value 1 | S. cerevisiae deletion strains, locus YOR270C, strain vph1, stronger effect = lower value 1.01 | S. cerevisiae deletion strains, locus YOR290C, strain snf2, stronger effect = lower value 1.01 | S. cerevisiae deletion strains, locus YOR316C, strain cot1, stronger effect = lower value 1.02 | S. cerevisiae deletion strains, locus YPL051W, strain arl3, stronger effect = lower value 0.986 | S. cerevisiae deletion strains, locus YPL078C, strain atp4, stronger effect = lower value 0.97 | S. cerevisiae deletion strains, locus YPL106C, strain sse1, stronger effect = lower value 1.01 | S. cerevisiae deletion strains, locus YPL240C, strain hsp82, stronger effect = lower value 0.98 | S. cerevisiae deletion strains, locus YPL256C, strain CLN2, stronger effect = lower value 0.96 | S. cerevisiae deletion strains, locus YPR119W, strain clb2, stronger effect = lower value 1.01 | S. cerevisiae deletion strains, locus YPR141C, strain kar3, stronger effect = lower value 1.02 | S. cerevisiae deletion strains, locus YPR163C, strain tif3, stronger effect = lower value 1.02 | S. cerevisiae deletion strains, locus YPR167C, strain met16, stronger effect = lower value 1.02 | S. cerevisiae deletion strains, strain wtn01, stronger effect = lower value 1.01 | S. cerevisiae strains, strain wild type, stronger effect = lower value 1
